Activity calls are given as the source filed them. How the source made its calls: active means hit-call score of the fitted dose curve at least 0.9, where 1 is the maximum; inactive means score below 0.9.

A word on the AC50: it is the concentration giving half of the maximal activity seen.

Conditions in all cases: mRNA level, 48 h; actives raise or lower the signal
Read-out in test [1]: Nuclear factor NF-kappa-B p105 subunit (Homo sapiens) (UniProt P19838)
Description: LTEA_HepaRG_NFKB1: Life Technologies and Expression Analysis (LTEA) Assay for Nuclear Factor Kappa B Subunit 1 (NFKB1) using HepaRG (AID 2283521).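 Further: TaqMan qRT-PCR transcript normalised to ACTB GAPDH and POLR2A housekeeping genes.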 The procedure, abridged:
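Human HepaRG cells receive eight half-log concentrations, highest 100 uM, for 48 h. NFKB1 expression is then quantified by qRT-PCR and analysed for up- or down-regulation relative to 0.5% DMSO vehicle.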

Read-out in test [2]: Phosphatase and tensin (PTEN), PTEN (gene 5728)
Description: LTEA_HepaRG_PTEN: Life Technologies and Expression Analysis (LTEA) Assay for Phosphatase and tensin (PTEN) using HepaRG (AID 2283523). In outline:
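HepaRG cells, 48 h after plating, exposed in duplicate for 48 h in serum-free induction medium to 8 half-log concentrations up to 100 uM (0.5% DMSO). PTEN mRNA by qRT-PCR, normalized to ACTB, GAPDH, POLR2A; bidirectional fit versus DMSO.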

Read-out in test [3]: solute carrier (SLC22A1), SLC22A1 (gene 6580)
Description: LTEA_HepaRG_SLC22A1: Life Technologies and Expression Analysis (LTEA) Assay for solute carrier (SLC22A1) using HepaRG (AID 2283524). In outline:
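Differentiated human HepaRG cells in serum-free induction medium, exposed 48 h in duplicate to 8-point half-log series from 100 µM top in 0.5% DMSO. SLC22A1 mRNA by TaqMan qRT-PCR normalized to ACTB, GAPDH, POLR2A; bidirectional fit versus DMSO.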

Read-out in test [4]: Pyruvate Dehydrogenase Kinase 4 (PDK4), PDK4 (gene 5166)
Description: LTEA_HepaRG_PDK4: Life Technologies and Expression Analysis (LTEA) Assay for Pyruvate Dehydrogenase Kinase 4 (PDK4) using HepaRG (AID 2283525). In outline:
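HepaRG cells plated 48 h, then switched to serum-free induction medium and exposed in duplicate for 48 h to 8 half-log concentrations from 100 uM in 0.5% DMSO. PDK4 mRNA measured by qRT-PCR, normalized to ACTB, GAPDH and POLR2A; bidirectional fit versus DMSO.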

Read-out in test [5]: NAD(P)H dehydrogenase [quinone] 1 (NQO1), NQO1 (gene 1728)
Description: LTEA_HepaRG_NQO1: Life Technologies and Expression Analysis (LTEA) Assay for NAD(P)H dehydrogenase [quinone] 1 (NQO1) using HepaRG (AID 2283526). The procedure, abridged:
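Human HepaRG hepatic cells received chemicals for 48 h in serum-free induction medium with 0.5% DMSO, up to 100 uM. Expression was assessed by TaqMan qRT-PCR against housekeeping controls and fitted bidirectionally against DMSO.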

Read-out in test [6]: Nuclear factor erythroid 2-related factor 2 (Homo sapiens) (UniProt Q16236)
In words: LTEA_HepaRG_NFE2L2: Life Technologies and Expression Analysis (LTEA) Assay for Nuclear factor erythroid 2-related factor 2 (NFE2L2) Transcription Factor using HepaRG (AID 2283527).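 On outcome: TaqMan qRT-PCR transcript level normalised to ACTB GAPDH and POLR2A housekeeping genes.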 In outline: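 Differentiated human HepaRG cells, serum-free induction medium, exposed 48 h in duplicate to eight half-log concentrations up to 100 uM in 0.5% DMSO. NFE2L2 mRNA by Fluidigm TaqMan qRT-PCR, normalised to ACTB, GAPDH, POLR2A; bidirectional change versus DMSO.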

Read-out in test [7]: succinate dehydrogenase complex iron sulfur subunit B (SDHB), SDHB (gene 6390)
Description: LTEA_HepaRG_SDHB: Life Technologies and Expression Analysis (LTEA) Assay for succinate dehydrogenase complex iron sulfur subunit B (SDHB) using HepaRG (AID 2283528). In outline: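 A human HepaRG culture in serum-free induction medium received test chemicals for 48 h over an eight-point range capped at 100 uM. SDHB expression change was quantified by qRT-PCR.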

Read-out in test [8]: Signal transducer and activator of transcription 3 (Homo sapiens) (UniProt P40763)
In words: LTEA_HepaRG_STAT3: Life Technologies and Expression Analysis (LTEA) Assay for Signal transducer and activator of transcription (STAT3) using HepaRG (AID 2283529). The procedure, abridged: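 Differentiated HepaRG cells, serum-free induction medium, dosed 48 h in duplicate, 8 half-log concentrations from 100 uM in 0.5% DMSO. STAT3 mRNA by qRT-PCR, normalised to ACTB, GAPDH, POLR2A; bidirectional fit versus DMSO.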

Read-out in test [9]: solute carrier (SLCO1B1), SLCO1B1 (gene 10599)
In words: LTEA_HepaRG_SLCO1B1: Life Technologies and Expression Analysis (LTEA) Assay for solute carrier (SLCO1B1) using HepaRG (AID 2283530). In outline:
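Gain or loss of SLCO1B1 mRNA is fitted against the 0.5% DMSO vehicle in human HepaRG liver cells treated 48 h at up to 100 uM in half-log steps. Expression comes from qRT-PCR normalized to endogenous controls.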

Read-out in test [10]: sulfotransferase 2A1 (SULT2A1), SULT2A1 (gene 6822)
Description: LTEA_HepaRG_SULT2A1: Life Technologies and Expression Analysis (LTEA) Assay for sulfotransferase 2A1 (SULT2A1) using HepaRG (AID 2283531). In outline:
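Cells were plated and cultured 48 h, switched to serum-free induction medium, then dosed in duplicate for 48 h (8 concentrations, max 100 uM). RNA was isolated and SULT2A1 expression measured by qRT-PCR; gain or loss of signal fitted relative to DMSO.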

Read-out in test [11]: Transforming Growth Factor (TGFB1), TGFB1 (gene 7040)
In words: LTEA_HepaRG_TGFB1: Life Technologies and Expression Analysis (LTEA) Assay for Transforming Growth Factor (TGFB1) Transporter using HepaRG (AID 2283533). The procedure, abridged:
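Expression change of TGFB1 in human HepaRG cells is measured after a 48 h chemical exposure, up to 100 uM in 0.5% DMSO vehicle. Curves are fitted in both directions relative to the DMSO baseline.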

Read-out in another test: TIMP1, TIMP1 (gene 7076)
In words: LTEA_HepaRG_TIMP1: Life Technologies and Expression Analysis (LTEA) Assay for TIMP1 using HepaRG (AID 2283534).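 Further: TaqMan qRT-PCR signal normalized to ACTB GAPDH and POLR2A housekeeping genes.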 The procedure, abridged: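 We dosed human liver HepaRG cultures for 48 hours with up to 100 uM test chemical and measured TIMP1 expression by qRT-PCR. Activity in either direction is fitted relative to the 0.5% DMSO vehicle.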

Read-out in test [12]: Tumor necrosis factor receptor 1 (TNFRSF1A), TNFRSF1A (gene 7132)
In words: LTEA_HepaRG_TNFRSF1A: Life Technologies and Expression Analysis (LTEA) Assay for Tumor necrosis factor receptor 1 (TNFRSF1A) using HepaRG (AID 2283535). In outline: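 Expression of TNFRSF1A in human HepaRG liver cells was measured by qRT-PCR 48 h after chemical dosing (maximum 100 uM). Bidirectional curve fitting used 0.5% DMSO as baseline.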

Read-out in test [13]: Thyroid Hormone Responsive (THRSP), THRSP (gene 7069)
Description: LTEA_HepaRG_THRSP: Life Technologies and Expression Analysis (LTEA) Assay for Thyroid Hormone Responsive (THRSP) using HepaRG (AID 2283536). The procedure, abridged:
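Differentiated HepaRG cells treated 48 h in serum-free induction medium with 8 half-log concentrations up to 100 uM (0.5% DMSO), duplicates. THRSP mRNA by TaqMan qRT-PCR normalised to ACTB, GAPDH, POLR2A; bidirectional fit versus DMSO.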

Read-out in test [14]: Cellular tumor antigen p53 (Homo sapiens) (UniProt P04637)
In words: LTEA_HepaRG_TP53: Life Technologies and Expression Analysis (LTEA) Assay for Tumor Protein P53 (TP53) using HepaRG (AID 2283537). In outline:
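Gain or loss of TP53 mRNA signal is scored relative to 0.5% DMSO after 48 h chemical treatment of HepaRG liver cells, tested in duplicate at eight half-log concentrations up to 100 uM.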

Read-out in test [15]: UDP glucuronosyltransferase (UGT1A1), UGT1A1 (gene 54658)
Description: LTEA_HepaRG_UGT1A1: Life Technologies and Expression Analysis (LTEA) Assay for UDP glucuronosyltransferase (UGT1A1) using HepaRG (AID 2283538). The procedure, abridged: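 Human liver HepaRG cultures receive test chemical for 48 h, up to 100 uM in 0.5% DMSO, with phenobarbital induction controls. UGT1A1 mRNA is measured by qRT-PCR and normalized to ACTB, GAPDH and POLR2A.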

Read-out in test [16]: UDP glucuronosyltransferase (UGT1A6), UGT1A6 (gene 54578)
Description: LTEA_HepaRG_UGT1A6: Life Technologies and Expression Analysis (LTEA) Assay for UDP glucuronosyltransferase (UGT1A6) using HepaRG (AID 2283539). The procedure, abridged:
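Endpoint is UGT1A6 transcript induction or loss in a human liver cell line, quantified by TaqMan qRT-PCR 48 h after dosing. Concentrations ran from 100 uM downward in half-log steps in 0.5% DMSO; activity was fitted in both directions versus vehicle.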

Read-out in test [17]: X-box binding protein 1 (XBP1), XBP1 (gene 7494)
Description: LTEA_HepaRG_XBP1: Life Technologies and Expression Analysis (LTEA) Assay for X-box binding protein 1 (XBP1) using HepaRG (AID 2283540). The procedure, abridged: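 Human HepaRG monolayers receive test chemical for 48 h across an eight-point half-log series starting at 100 uM. XBP1 mRNA gain or loss is scored against DMSO by qRT-PCR.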

Read-out in test [18]: Protein phosphatase 2A (PPP2R4), PTPA (gene 5524)
In words: LTEA_HepaRG_PPP2R4: Life Technologies and Expression Analysis (LTEA) Assay for Protein phosphatase 2A (PPP2R4) using HepaRG (AID 2283522). In outline:
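Gene-expression endpoint in HepaRG hepatic cells: 48 h treatment across eight half-log concentrations up to 100 uM in 0.5% DMSO. PPP2R4 mRNA by qRT-PCR, normalized to three endogenous control genes.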

Read-out in test [19]: Transforming Growth Factor (TGFA), TGFA (gene 7039)
In words: LTEA_HepaRG_TGFA: Life Technologies and Expression Analysis (LTEA) Assay for Transforming Growth Factor (TGFA) using HepaRG (AID 2283532). In outline:
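Differentiated HepaRG cells exposed 48 hours in serum-free induction medium, 0.5% DMSO vehicle, 8-point half-log series from 100 uM, in duplicate. TGFA mRNA by TaqMan qRT-PCR, normalised to ACTB, GAPDH, POLR2A; bidirectional fit versus DMSO.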

Chain of Nuclear factor erythroid 2-related factor 2 (Homo sapiens) (Q16236 whole entry, looked up): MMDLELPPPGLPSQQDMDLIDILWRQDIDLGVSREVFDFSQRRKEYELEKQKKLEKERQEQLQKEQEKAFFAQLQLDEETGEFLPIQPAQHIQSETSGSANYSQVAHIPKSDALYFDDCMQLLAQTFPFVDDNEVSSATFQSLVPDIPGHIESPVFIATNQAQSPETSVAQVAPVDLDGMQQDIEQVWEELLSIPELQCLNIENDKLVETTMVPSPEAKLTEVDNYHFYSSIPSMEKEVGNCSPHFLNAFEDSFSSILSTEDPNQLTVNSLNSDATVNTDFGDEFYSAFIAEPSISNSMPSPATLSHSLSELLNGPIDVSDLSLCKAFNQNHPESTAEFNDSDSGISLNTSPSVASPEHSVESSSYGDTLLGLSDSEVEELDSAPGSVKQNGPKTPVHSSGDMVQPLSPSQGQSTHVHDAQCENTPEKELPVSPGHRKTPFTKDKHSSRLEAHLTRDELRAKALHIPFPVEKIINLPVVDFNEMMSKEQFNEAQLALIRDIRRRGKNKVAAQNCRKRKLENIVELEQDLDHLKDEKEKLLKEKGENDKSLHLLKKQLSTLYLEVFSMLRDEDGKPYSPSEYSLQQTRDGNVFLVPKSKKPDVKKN
Chain of Nuclear factor NF-kappa-B p105 subunit (Homo sapiens) (P19838 whole entry, looked up): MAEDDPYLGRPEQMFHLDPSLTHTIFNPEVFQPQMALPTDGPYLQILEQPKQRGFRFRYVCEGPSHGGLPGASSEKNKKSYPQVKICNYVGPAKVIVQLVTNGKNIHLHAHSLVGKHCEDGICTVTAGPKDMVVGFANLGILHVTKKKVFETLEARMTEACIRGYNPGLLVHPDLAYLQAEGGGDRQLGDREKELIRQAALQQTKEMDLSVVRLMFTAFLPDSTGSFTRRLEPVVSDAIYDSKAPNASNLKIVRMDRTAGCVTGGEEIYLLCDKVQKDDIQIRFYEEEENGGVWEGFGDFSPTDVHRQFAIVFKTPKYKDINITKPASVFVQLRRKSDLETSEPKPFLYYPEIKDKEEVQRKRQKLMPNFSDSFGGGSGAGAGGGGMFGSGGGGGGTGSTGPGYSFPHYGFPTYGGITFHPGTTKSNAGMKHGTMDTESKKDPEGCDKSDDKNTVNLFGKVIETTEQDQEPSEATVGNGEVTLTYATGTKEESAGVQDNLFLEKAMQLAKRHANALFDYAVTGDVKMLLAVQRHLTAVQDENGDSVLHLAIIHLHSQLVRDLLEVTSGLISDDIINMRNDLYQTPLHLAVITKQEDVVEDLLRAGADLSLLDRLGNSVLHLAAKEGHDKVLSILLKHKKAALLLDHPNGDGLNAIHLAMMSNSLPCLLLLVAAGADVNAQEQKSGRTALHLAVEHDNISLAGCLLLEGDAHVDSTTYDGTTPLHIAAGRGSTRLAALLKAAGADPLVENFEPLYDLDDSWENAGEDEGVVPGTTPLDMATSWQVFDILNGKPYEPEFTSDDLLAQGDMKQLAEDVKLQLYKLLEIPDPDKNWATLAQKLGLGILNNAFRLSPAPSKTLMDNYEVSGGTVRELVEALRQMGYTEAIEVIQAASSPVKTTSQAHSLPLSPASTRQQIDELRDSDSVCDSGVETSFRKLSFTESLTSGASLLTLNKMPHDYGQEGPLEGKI
Chain of Signal transducer and activator of transcription 3 (Homo sapiens) (P40763 whole entry, looked up): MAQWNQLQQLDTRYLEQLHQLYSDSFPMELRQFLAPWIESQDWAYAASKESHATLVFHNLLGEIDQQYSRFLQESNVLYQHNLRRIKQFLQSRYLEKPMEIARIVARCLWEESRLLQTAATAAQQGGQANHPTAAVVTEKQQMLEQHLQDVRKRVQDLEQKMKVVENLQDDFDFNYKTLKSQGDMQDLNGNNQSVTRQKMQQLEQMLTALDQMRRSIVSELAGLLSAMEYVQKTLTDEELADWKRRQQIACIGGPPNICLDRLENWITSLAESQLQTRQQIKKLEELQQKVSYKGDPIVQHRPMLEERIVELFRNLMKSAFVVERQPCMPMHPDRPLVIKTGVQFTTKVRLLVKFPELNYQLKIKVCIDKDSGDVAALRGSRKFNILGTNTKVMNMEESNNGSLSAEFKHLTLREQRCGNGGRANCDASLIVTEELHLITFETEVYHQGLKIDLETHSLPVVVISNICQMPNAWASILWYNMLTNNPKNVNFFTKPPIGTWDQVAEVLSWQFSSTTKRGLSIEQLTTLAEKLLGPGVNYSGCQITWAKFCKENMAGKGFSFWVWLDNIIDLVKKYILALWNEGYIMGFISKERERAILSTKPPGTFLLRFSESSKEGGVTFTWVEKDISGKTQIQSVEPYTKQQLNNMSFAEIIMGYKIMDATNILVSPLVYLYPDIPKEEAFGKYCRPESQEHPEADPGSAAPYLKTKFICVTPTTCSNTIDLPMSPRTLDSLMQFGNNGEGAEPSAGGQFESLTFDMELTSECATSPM
Chain of Cellular tumor antigen p53 (Homo sapiens) (P04637 whole entry, looked up): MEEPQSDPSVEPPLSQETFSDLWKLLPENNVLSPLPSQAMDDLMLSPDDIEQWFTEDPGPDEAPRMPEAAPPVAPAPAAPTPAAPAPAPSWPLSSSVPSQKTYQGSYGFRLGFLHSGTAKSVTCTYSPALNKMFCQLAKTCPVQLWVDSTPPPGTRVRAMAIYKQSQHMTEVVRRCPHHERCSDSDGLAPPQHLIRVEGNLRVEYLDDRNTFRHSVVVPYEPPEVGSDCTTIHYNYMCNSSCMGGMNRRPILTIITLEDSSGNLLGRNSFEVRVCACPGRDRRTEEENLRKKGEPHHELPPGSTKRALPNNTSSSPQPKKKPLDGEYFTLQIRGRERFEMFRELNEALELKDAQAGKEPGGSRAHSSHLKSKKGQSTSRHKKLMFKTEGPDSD

As for `Cc1oc(-c2ccccc2)nc1CCOc1ccc(C[C@H](Nc2ccccc2C(=O)c2ccccc2)C(=O)O)cc1`, the outcome was “inactive” in test [1]; “inactive” with TIMP1, TIMP1 (gene 7076); “inactive” in test [17]. The concentration at half-maximal activity (AC50) is 23 µM (active) in [2]; 50 µM (active) in [3]; 0.338 µM (active) in test [4]; 29.6 µM (active) in test [5]; 11.9 µM (active) in test [6]; 26.1 µM (active) in [7]. Further, the concentration at half-maximal activity (AC50) was 21.2 µM (active) in test [8]; 23.4 µM (active) in test [9]; 23.4 µM (active) in test [10]; 31.3 µM (active) in [11]; 26.7 µM (active) in [12]; 24 µM (active) in [13]. The half-maximal activity concentration (AC50) in test [14] was 86.1 µM (active); in test [15], 23.1 µM (active); in test [16], 16.8 µM (active).
For the compound `COCC(C)OCC(C)O` (stereo not drawn), the compound was classed as inactive in test [1], in test [18], in [2], in [3], in test [4] and in test [5]. The result in test [6], in test [7], in test [8], in [9], in test [10] and in [11] was inactive. For the same compound, the outcome in the test with TIMP1, TIMP1 (gene 7076) is “inactive”; in test [12], “inactive”; in test [13], “inactive”; in test [15], “inactive”; in test [16], “inactive”. In test [17], the half-maximal activity concentration (AC50) was 50 µM (active).
Take `CCCCCCCCCCCCN1CCCC1=O`: the result in test [1], in test [2], in test [3], in test [4], in test [5] and in test [6] was inactive. For the same compound, the call in test [7], in test [8], in test [9], in test [10], in test [19] and in test [11] was inactive. Besides, the outcome was “inactive” with TIMP1, TIMP1 (gene 7076); “inactive” in [12]; “inactive” in [13]; “inactive” in [15]; “inactive” in test [16]; “inactive” in [17].
Regarding `CC(C)CCCCCCOC(=O)CCCCC(=O)OCCCCCCC(C)C`, the result in [1], in [2], in test [3], in [4], in [5] and in test [6] was inactive. The call in test [7], in [8], in test [9], in test [10], in test [19] and in test [11] was inactive. Further, the outcome with TIMP1, TIMP1 (gene 7076) is “inactive”; in [12], “inactive”; in [13], “inactive”; in [14] it was “inactive”; in [15] it was “inactive”; in test [16] it was “inactive”. In [17], the outcome was inactive.

The record behind these values is PubChem BioAssay (EPA / NIEHS).
